High-throughput results deposited in PubChem by National Center for Advancing Translational Sciences (NCATS).
A selection: hits, their analogues and other compounds. The true share with any hit is near 6.2%.
FMDV inh – High Throughput Screening for Foot and Mouth Disease Virus Antivirals. Potency, µM (titrated, usually from 57.9 µM), actives largely listed as inhibitors. FMDV antiviral cell-based qHTS. 410,000 tested, 1.2% active; calls by dose curve; tested in HEK293T cells; further: read-out not given here; nearly all actives have a fitted effect of over 45% in size
HCMV antiviral – qHTS Assay for inhibitors of the human cytomegalovirus (HCMV); HFF cells, HCMV-luciferase reporter, 72 h; stronger effect = lower value; 410,000 tested, 4.5% active; activity change, negative = inhibition, % at 57.5 µM; in the data active means activity change below about -60%; inconclusive means no clear call, values can overlap the other calls; inactive means above about -39%
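HFF cells seeded 16 h at 37C, treated with compounds, infected with luciferase-reporter HCMV at MOI 1 PFU/cell; luciferase read at 72 h post infection, normalized to buffer-only and Salinomycin controls.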
Marburg entry inh – qHTS for inhibitors of binding or entry into cells for Marburg Virus. Marburg virus pseudotyped entry inhibition, cell reporter. Potency, µM (highest dose often 37.8 µM), usual class: inhibitors. 300,000 tested, 1.8% active; calls by dose curve; tested in HEK293 cells
Lassa entry inh – qHTS for Inhibitors of binding or entry into cells for Lassa Virus. Lassa virus pseudotype entry inhibition, cell reporter. Potency, µM (doses to about 37.9 µM), usual class: inhibitors. 300,000 tested, 1.2% active. AID 540256, 2011; calls by dose curve; tested in HEK293 cells; further: nearly all actives have a fitted effect of over 50% in size
Large screens that a line does not name were inactive; ! = repeats disagree.

C[C@H]1[C@@H](NC(=O)Nc2cccc(C(F)(F)F)c2)CC[C@@]23CCCN2C(=O)CCC[C@@H]13	none (no result: FMDV inh, Marburg entry inh, Lassa entry inh)
CCn1ncc2c(=O)c(C(=O)c3ccccc3)c[nH]c21	none (no result: FMDV inh, Marburg entry inh, Lassa entry inh)
CNCCC[C@]12CC[C@H](C3=C1CCCC3)C1CCCCC12 (stereo partly specified)	Marburg entry inh 4.6µM (no result: FMDV inh, HCMV antiviral, Lassa entry inh)
CCCCC(=O)N/N=C/c1ccc(-c2ccc([N+](=O)[O-])cc2)o1	HCMV antiviral inconclusive
N=c1ccn(Cc2ccc(Cl)cc2Cl)cc1	FMDV inh inconclusive, HCMV antiviral -97.1, Lassa entry inh inconclusive
CC(C)C[C@H]1CNC(=S)N1CC1CCCN1C[C@H](Cc1ccccc1)N1C[C@H](Cc2ccc(O)cc2)N(CC2CCCCC2)C1=S (stereo partly specified)	none (no result: Marburg entry inh, Lassa entry inh)
CCCCCc1cc(=O)oc2c(C(CCN3CCCCC3)c3ccc4c(c3)OCO4)c(OC)cc(OC)c12 (stereo unspecified)	HCMV antiviral -80 (no result: Marburg entry inh, Lassa entry inh)
CCC[C@@H](/C=C/C(=O)OCC)NC(=O)C(F)(F)F	none (no result: FMDV inh, Marburg entry inh, Lassa entry inh)
COc1ccc2c(c1)cc1n2CCN2CCCN=C12	Lassa entry inh inconclusive
COc1cc2onc(C3CCN(C(=O)C(C)(C)C)CC3)c2cc1OC	none (no result: FMDV inh, Marburg entry inh, Lassa entry inh)
O=C(Cc1c(Cl)cccc1Cl)OCC(=O)N1CCc2ccccc2C1	HCMV antiviral -101.3
COc1ccc2nc(C)cc(SCC(=O)N/N=C/c3ccco3)c2c1	Marburg entry inh 8.9µM (no result: Lassa entry inh)
Cc1ccccc1-n1sc2cc(F)ccc2c1=O	FMDV inh inconclusive, HCMV antiviral -98, Marburg entry inh inconclusive
Cc1cc(C(=O)COC(=O)c2n[nH]c3ccccc23)c(C)n1C	Marburg entry inh inconclusive, Lassa entry inh inconclusive
COc1cccc(-c2nc(NC(C)C)c3ccccc3n2)c1O	FMDV inh inconclusive
CCn1c(SCC(=O)c2[nH]c(C)c(C(C)=O)c2C)nnc1-c1cccs1	FMDV inh inconclusive, HCMV antiviral -92.5
COc1c(C)cc(C(=O)C2CCCN(Cc3ccc(Oc4ncccn4)cc3)C2)cc1C (stereo unspecified)	FMDV inh inconclusive, HCMV antiviral -83 (no result: Marburg entry inh, Lassa entry inh)
Nc1[nH]c(C(=O)c2ccc(Br)cc2)c(-c2ccccn2)c1C(=O)NCCc1c[nH]c2ccccc12	none (no result: FMDV inh, Marburg entry inh, Lassa entry inh)
COc1cccc(-c2nc(NCC3CCCO3)c3ccccc3n2)c1O (stereo unspecified)	FMDV inh 17.8µM, Marburg entry inh inconclusive, Lassa entry inh inconclusive
COc1cc2cc(CN(CCc3ccccc3C)C(=S)NCCCN3CCOCC3)c(=O)[nH]c2cc1OC	HCMV antiviral -64 (no result: Marburg entry inh, Lassa entry inh)
O=C(CNC(=O)c1ccc(Cl)cc1)OCc1cc(=O)n2ccsc2n1	none (no result: Marburg entry inh)
Cc1ccc(-n2cnc3cc(C(=O)NCc4ccccc4Cl)ccc32)c(C)c1	none (no result: Marburg entry inh)
COc1ccccc1C1CC(c2ccc(Br)cc2)=NN1C(=O)c1cccnc1 (stereo unspecified)	FMDV inh 32µM, Lassa entry inh inconclusive
CCN(CC)C(=O)c1ncn(C)c1C(=O)N(CC)CC	HCMV antiviral -66 (no result: Marburg entry inh, Lassa entry inh)
COc1ccc(-c2cc3nc(C)c(CCC(=O)N4CCN(c5cc(C)ccc5C)CC4)c(C)n3n2)c(OC)c1	FMDV inh 28.2µM
COc1ccc(CNC(=O)c2ccc3c(c2)N(Cc2ccccc2)CCS3)cc1	Marburg entry inh inconclusive, Lassa entry inh 4.5µM
CC(C)[C@@H]1Cc2c(C#N)c(N)n(C)c(=S)c2CO1	none (no result: FMDV inh, HCMV antiviral, Lassa entry inh)
CCC(=O)N1c2ccccc2CC1C(=O)NCCCN1CCN(c2cc(C)ccc2C)CC1 (stereo unspecified)	FMDV inh inconclusive, Lassa entry inh inconclusive (no result: Marburg entry inh)
Nc1nc2ccccc2n1Cc1ccc(Cl)c(Cl)c1	FMDV inh inconclusive, Marburg entry inh 10µM
COc1cccc([C@H]2Oc3ccc(OC)cc3/C(=N\O[C@H](C)c3cn([C@H](CO)Cc4ccccc4)nn3)[C@@H]2O)c1	none (no result: FMDV inh, HCMV antiviral, Lassa entry inh)
CC(C)n1c(=O)c2ccccc2n1C(=O)c1ccccc1	FMDV inh inconclusive (no result: Marburg entry inh, Lassa entry inh)
NC(N)=N/N=C/c1ccc(Cl)c(Cl)c1	HCMV antiviral inconclusive, Marburg entry inh inconclusive, Lassa entry inh inconclusive
COc1ccc([C@@H]2[C@@H](C(=O)N3CCOCC3)CC(=O)N2C(=O)/C=C/c2ccccc2)cc1	none (no result: FMDV inh, Marburg entry inh, Lassa entry inh)
O=C(CCN1C(=O)C2C3C=CC(C4CC34)C2C1=O)Oc1cccc2cccnc12 (stereo unspecified)	HCMV antiviral -95.5, Marburg entry inh 16.4µM
Cc1ccc(C(=O)Nc2nnc(S(=O)(=O)N(C)Cc3ccc(F)cc3)s2)cc1	HCMV antiviral active (no result: Marburg entry inh)
COc1cccc(-c2c(C(=O)N/N=C(\C)c3cccs3)nnn2-c2nonc2N)c1	HCMV antiviral active (no result: Marburg entry inh, Lassa entry inh)
